Assay results published in the OligoGym collection.

Target: GYG1
Assay: pooled miR-30 sensor sort-seq; sequence = guide strand
Conditions: shRNA
Also: reference of the scale not given here.

Sequence	sensor-assay potency score (higher = more potent)
TTACTGTACACAGAAAACTGGT	-0.292
TTGAAGCAGAGGTAAAACGTTG	-0.811
TTGCTCAGAAGCAAGATGCAAC	-0.936
TTACATATGAGCAGGTGTCTTT	-0.417
TACTGTGTAAGCGACCAGCAGT	-0.399
TTAATATCTTGAGTTTCCCTTA	-0.312
TACAGAACTGAACAAAAGCATT	-1.48
TAACCATCAGAGAACACACTGC	0.344
TTTAAGAACTGATACAGCCATC	-1.1
TAACAGACTTTTCTCAACCCAG	-0.49
TCTAGCAACTGTAACAGACTTT	-0.0429
TTTAATGAAAACCTCTAGCAAC	-1.05

Target: H2AFZ
Assay: as above
Conditions: shRNA

Sequence	sensor-assay potency score (higher = more potent)
TTTACCTTTAAGTCTTTTGATG	-0.972
TTGAACTTATCCACCAGAGTGG	-0.27
TTTAGGTGTCGATGAATACGGC	-0.619
TAGATTTTAGGTGTCGATGAAT	-1.16
TAAACTTCCAACTTGCTCAAAT	-0.831
TTTGTCTTGGCCTTTCCGGAGT	-0.897
ATAATGTCTGTACAAAACCAAA	-1.91
TTTGAAGCCACAGTAACACTTA	0.62
TAGCAAGTTGCAAGTGACGAGG	-0.877
TTAGGTGTCGATGAATACGGCC	-0.494
TTAAACTTCCAACTTGCTCAAA	-1
